Experiments:
Assay in all cases: DAPPL (digital affinity profiling via proximity ligation, sequencing); 10 mM Tris-HCl pH 7.5, 50 mM NaCl, 1 mM DTT, 4% glycerol, room temperature, 30 min; GST-TFs on glutathione beads, 16-mer random dsDNA library, 0.1% formaldehyde crosslink after washing; high values mean tight binding
FEV = target: T1, FEV (Homo sapiens, UniProt Q99581 1-238); details: protein: recombinant; tags: N-terminal GST; dsDNA, one strand shown
T1 sequence: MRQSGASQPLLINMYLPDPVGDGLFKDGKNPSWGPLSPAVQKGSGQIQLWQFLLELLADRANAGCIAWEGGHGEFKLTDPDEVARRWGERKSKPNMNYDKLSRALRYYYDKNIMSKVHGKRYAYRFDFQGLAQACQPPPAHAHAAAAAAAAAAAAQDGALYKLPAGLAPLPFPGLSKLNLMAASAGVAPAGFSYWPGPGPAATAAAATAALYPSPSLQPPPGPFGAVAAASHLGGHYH
Procedure, shortened: (§1)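 In yeast, human transcription factors were expressed with a GST fusion, then pulled down on glutathione beads and given DNA barcodes. Pooled with a tag-only sample, they were exposed to 200 nmole of a 16-mer random double-stranded DNA library (Tris/NaCl/DTT/glycerol buffer, room temperature, 30 min), washed, crosslinked with 0.1% formaldehyde, proximity-ligated using BsaI/T4 ligase for 1 h at 37 °C, PCR-amplified and read on an Illumina NextSeq500. Each hexamer's frequency of reads for a factor, divided by the matching frequency for the tag-only sample, gives the binding signal.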

ETV5 = ETV5 (Homo sapiens, UniProt P41161 1-510); details: protein: recombinant; tags: N-terminal GST; dsDNA, one strand shown
Procedure, shortened: as §1

HSF1 = HSF1 (Homo sapiens, UniProt Q00613 1-529); details: protein: recombinant; tags: N-terminal GST; chain copies: 3; dsDNA, one strand shown
Procedure, shortened: as §1

SPIC = target: T2, SPIC (Homo sapiens, UniProt Q8N5J4 1-248); details: protein: recombinant; tags: N-terminal GST; dsDNA, one strand shown
T2 sequence: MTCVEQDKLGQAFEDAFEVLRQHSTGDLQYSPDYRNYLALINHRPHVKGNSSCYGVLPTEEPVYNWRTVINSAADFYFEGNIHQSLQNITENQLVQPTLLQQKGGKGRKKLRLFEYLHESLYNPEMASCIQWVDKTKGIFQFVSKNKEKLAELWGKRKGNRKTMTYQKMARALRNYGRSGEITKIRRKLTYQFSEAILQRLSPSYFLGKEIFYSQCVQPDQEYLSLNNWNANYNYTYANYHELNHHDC
Procedure, shortened: as §1

ELF4 = ELF4 (Homo sapiens, UniProt Q99607 1-663); details: protein: recombinant; tags: N-terminal GST; dsDNA, one strand shown
Procedure, shortened: as §1

ELK4 = target: T3, ELK4 (Homo sapiens, UniProt P28324-2 1-405); details: protein: recombinant; tags: N-terminal GST; dsDNA, one strand shown
T3 sequence: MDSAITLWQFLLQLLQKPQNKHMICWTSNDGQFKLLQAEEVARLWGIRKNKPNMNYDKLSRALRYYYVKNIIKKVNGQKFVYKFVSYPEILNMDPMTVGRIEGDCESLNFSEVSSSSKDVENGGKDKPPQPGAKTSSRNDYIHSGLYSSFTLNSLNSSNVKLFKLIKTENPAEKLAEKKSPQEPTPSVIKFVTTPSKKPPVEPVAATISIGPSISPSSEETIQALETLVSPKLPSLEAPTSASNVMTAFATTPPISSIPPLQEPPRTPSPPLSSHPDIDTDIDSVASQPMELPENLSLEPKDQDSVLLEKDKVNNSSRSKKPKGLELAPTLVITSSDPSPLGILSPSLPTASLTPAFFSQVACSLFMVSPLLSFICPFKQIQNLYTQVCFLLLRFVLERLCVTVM
Procedure, shortened: as §1

ELF3 = target: T4, ELF3 (Homo sapiens, UniProt P78545 1-371); details: protein: recombinant; tags: N-terminal GST; dsDNA, one strand shown
T4 sequence: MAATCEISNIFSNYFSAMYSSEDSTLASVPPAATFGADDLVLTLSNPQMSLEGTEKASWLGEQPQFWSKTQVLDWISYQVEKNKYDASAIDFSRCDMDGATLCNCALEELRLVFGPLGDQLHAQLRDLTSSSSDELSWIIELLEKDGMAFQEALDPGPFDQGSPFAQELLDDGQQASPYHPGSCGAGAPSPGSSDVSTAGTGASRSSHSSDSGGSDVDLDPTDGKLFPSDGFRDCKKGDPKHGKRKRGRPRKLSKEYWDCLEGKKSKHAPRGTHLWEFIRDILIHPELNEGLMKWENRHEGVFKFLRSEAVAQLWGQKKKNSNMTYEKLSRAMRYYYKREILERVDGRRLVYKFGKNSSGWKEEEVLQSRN
Procedure, shortened: as §1

CRX = CRX (Homo sapiens, UniProt O43186 1-299); details: protein: recombinant; tags: N-terminal GST; dsDNA, one strand shown
Procedure, shortened: as §1

ETV1 = ETV1 (Homo sapiens, UniProt P50549 1-477); details: protein: recombinant; tags: N-terminal GST; dsDNA, one strand shown
Procedure, shortened: as §1

ETV2 = target: T5, ETV2 (Homo sapiens, UniProt O00321 1-342); details: protein: recombinant; tags: N-terminal GST; dsDNA, one strand shown
T5 sequence: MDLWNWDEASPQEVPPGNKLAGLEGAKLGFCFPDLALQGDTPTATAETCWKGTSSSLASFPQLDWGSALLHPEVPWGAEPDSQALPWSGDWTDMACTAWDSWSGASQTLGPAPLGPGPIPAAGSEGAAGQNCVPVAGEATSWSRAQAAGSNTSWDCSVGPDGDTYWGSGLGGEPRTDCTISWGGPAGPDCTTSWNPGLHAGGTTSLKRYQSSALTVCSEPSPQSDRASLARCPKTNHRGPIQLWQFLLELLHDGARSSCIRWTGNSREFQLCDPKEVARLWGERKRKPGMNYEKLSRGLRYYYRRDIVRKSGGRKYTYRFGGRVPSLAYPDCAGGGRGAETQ
Procedure, shortened: as §1

Sequence of ELF4 (Q99607 whole entry): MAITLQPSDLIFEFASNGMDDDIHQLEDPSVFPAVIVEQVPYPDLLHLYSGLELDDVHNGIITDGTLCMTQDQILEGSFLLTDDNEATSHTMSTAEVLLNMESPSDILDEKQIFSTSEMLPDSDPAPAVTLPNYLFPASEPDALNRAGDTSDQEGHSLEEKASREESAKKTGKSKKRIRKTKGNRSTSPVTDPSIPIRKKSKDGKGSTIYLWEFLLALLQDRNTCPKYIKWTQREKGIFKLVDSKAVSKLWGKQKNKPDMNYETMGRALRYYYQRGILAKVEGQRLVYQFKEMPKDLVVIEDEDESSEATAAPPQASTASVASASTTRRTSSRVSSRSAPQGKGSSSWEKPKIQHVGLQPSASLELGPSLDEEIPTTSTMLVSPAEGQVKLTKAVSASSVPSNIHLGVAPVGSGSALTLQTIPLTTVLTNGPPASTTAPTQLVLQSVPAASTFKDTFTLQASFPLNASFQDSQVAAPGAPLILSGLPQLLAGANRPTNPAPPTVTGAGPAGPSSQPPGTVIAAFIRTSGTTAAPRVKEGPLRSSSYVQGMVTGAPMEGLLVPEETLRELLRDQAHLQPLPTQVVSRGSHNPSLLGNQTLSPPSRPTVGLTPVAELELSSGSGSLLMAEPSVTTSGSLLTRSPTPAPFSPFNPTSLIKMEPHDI
Sequence of ETV5 (P41161 whole entry): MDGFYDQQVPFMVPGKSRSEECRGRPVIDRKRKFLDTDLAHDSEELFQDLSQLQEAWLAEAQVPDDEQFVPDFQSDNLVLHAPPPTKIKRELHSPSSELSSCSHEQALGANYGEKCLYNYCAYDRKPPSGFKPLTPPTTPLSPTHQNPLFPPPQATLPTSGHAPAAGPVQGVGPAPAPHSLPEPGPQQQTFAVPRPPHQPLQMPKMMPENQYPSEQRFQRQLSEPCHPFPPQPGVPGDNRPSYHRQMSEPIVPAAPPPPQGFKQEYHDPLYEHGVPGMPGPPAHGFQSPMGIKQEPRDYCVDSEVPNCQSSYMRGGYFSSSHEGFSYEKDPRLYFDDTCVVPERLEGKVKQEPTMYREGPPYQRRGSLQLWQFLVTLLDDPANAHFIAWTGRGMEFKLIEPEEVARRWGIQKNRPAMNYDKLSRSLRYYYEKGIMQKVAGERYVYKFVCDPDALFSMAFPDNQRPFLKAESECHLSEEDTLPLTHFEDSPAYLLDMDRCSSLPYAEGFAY
Sequence of HSF1 (Q00613 whole entry): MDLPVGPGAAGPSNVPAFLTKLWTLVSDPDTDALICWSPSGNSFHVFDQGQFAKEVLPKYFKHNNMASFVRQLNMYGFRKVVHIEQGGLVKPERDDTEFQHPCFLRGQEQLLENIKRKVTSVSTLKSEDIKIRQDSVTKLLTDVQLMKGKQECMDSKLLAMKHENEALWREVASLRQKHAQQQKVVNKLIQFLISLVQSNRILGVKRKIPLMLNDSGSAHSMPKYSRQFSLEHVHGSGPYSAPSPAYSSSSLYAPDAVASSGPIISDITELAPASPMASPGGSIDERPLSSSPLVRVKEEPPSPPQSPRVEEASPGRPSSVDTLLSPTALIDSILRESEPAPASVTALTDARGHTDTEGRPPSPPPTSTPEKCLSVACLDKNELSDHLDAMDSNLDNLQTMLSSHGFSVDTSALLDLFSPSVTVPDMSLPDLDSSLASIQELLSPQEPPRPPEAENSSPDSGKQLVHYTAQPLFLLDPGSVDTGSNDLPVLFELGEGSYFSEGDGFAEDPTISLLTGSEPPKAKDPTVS
Sequence of ETV1 (P50549 whole entry): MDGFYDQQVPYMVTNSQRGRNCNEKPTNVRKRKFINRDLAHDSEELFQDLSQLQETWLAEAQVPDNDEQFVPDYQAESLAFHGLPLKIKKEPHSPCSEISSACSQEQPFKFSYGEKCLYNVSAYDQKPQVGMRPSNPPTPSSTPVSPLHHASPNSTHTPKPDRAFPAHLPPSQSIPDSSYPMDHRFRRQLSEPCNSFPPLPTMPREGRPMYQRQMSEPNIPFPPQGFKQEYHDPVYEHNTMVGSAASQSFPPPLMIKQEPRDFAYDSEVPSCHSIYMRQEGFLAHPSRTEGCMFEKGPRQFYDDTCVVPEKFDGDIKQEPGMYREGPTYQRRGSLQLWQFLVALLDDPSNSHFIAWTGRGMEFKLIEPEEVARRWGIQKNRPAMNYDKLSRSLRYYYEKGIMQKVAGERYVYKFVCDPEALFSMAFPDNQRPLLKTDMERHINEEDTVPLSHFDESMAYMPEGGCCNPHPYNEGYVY
Sequence of CRX (O43186 whole entry): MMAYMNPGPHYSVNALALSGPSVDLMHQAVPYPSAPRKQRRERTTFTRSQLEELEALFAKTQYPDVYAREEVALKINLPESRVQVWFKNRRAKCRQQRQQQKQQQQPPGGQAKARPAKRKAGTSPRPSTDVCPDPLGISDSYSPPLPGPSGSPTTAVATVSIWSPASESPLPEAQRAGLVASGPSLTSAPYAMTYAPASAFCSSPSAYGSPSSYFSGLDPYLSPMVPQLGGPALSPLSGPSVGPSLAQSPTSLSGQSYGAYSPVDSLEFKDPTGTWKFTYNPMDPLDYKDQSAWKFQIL

Sequence	binding signal (FEV)	binding signal (ETV5)	binding signal (HSF1)	binding signal (SPIC)	binding signal (ELF4)	binding signal (ELK4)	binding signal (ELF3)	binding signal (CRX)	binding signal (ETV1)	binding signal (ETV2)
GCTTTT	1.07 fold enrichment (6-mer frequency, TF over GST control)	1.09 fold enrichment (6-mer frequency, TF over GST control)	1.12 fold enrichment (6-mer frequency, TF over GST control)	1.12 fold enrichment (6-mer frequency, TF over GST control)	1.18 fold enrichment (6-mer frequency, TF over GST control)	1.17 fold enrichment (6-mer frequency, TF over GST control)	1.14 fold enrichment (6-mer frequency, TF over GST control)	1.32 fold enrichment (6-mer frequency, TF over GST control)	1.1 fold enrichment (6-mer frequency, TF over GST control)	–
CTATCG	1.01 fold enrichment (6-mer frequency, TF over GST control)	1.06 fold enrichment (6-mer frequency, TF over GST control)	1.17 fold enrichment (6-mer frequency, TF over GST control)	1.04 fold enrichment (6-mer frequency, TF over GST control)	1.15 fold enrichment (6-mer frequency, TF over GST control)	1.09 fold enrichment (6-mer frequency, TF over GST control)	1.22 fold enrichment (6-mer frequency, TF over GST control)	1.08 fold enrichment (6-mer frequency, TF over GST control)	1.13 fold enrichment (6-mer frequency, TF over GST control)	–
GAATAT	1.03 fold enrichment (6-mer frequency, TF over GST control)	1.07 fold enrichment (6-mer frequency, TF over GST control)	1.67 fold enrichment (6-mer frequency, TF over GST control)	1.13 fold enrichment (6-mer frequency, TF over GST control)	1.05 fold enrichment (6-mer frequency, TF over GST control)	1.07 fold enrichment (6-mer frequency, TF over GST control)	1.09 fold enrichment (6-mer frequency, TF over GST control)	1.2 fold enrichment (6-mer frequency, TF over GST control)	1.03 fold enrichment (6-mer frequency, TF over GST control)	–
TCCCGA	1.31 fold enrichment (6-mer frequency, TF over GST control)	1.37 fold enrichment (6-mer frequency, TF over GST control)	2.34 fold enrichment (6-mer frequency, TF over GST control)	1.36 fold enrichment (6-mer frequency, TF over GST control)	1.25 fold enrichment (6-mer frequency, TF over GST control)	1.42 fold enrichment (6-mer frequency, TF over GST control)	1.26 fold enrichment (6-mer frequency, TF over GST control)	1.59 fold enrichment (6-mer frequency, TF over GST control)	1.29 fold enrichment (6-mer frequency, TF over GST control)	–
TCTAGG	–	1.05 fold enrichment (6-mer frequency, TF over GST control)	1.7 fold enrichment (6-mer frequency, TF over GST control)	1.24 fold enrichment (6-mer frequency, TF over GST control)	1.13 fold enrichment (6-mer frequency, TF over GST control)	–	1.07 fold enrichment (6-mer frequency, TF over GST control)	1.27 fold enrichment (6-mer frequency, TF over GST control)	–	1.11 fold enrichment (6-mer frequency, TF over GST control)
TAAAGC	1.04 fold enrichment (6-mer frequency, TF over GST control)	1.09 fold enrichment (6-mer frequency, TF over GST control)	1.33 fold enrichment (6-mer frequency, TF over GST control)	1.1 fold enrichment (6-mer frequency, TF over GST control)	1.05 fold enrichment (6-mer frequency, TF over GST control)	1.1 fold enrichment (6-mer frequency, TF over GST control)	1.06 fold enrichment (6-mer frequency, TF over GST control)	1.87 fold enrichment (6-mer frequency, TF over GST control)	1.08 fold enrichment (6-mer frequency, TF over GST control)	–
CATGAT	1.06 fold enrichment (6-mer frequency, TF over GST control)	1.08 fold enrichment (6-mer frequency, TF over GST control)	1.1 fold enrichment (6-mer frequency, TF over GST control)	1.14 fold enrichment (6-mer frequency, TF over GST control)	1.17 fold enrichment (6-mer frequency, TF over GST control)	1.13 fold enrichment (6-mer frequency, TF over GST control)	1.08 fold enrichment (6-mer frequency, TF over GST control)	1.17 fold enrichment (6-mer frequency, TF over GST control)	1.07 fold enrichment (6-mer frequency, TF over GST control)	–

From publication PMC7862700, “An all-to-all approach to the identification of sequence-specific readers for epigenetic DNA modifications on cytosine”
